# Assay results published in the supplement of paper PMC8728848.
# The sample as a whole holds a higher share of the strongest signals than the screen did.
# B1: pilr alpha (protein)
# chain: MLYGVTQPKHLSASMGGSVEIPFSFYYPWELATAPDVRISWRRGHFHRQSFYSTRPPSIHKDYVNRLFLNWTEGQKSGFLRISNLQKQDQSVYFCRVELDTRSSGRQQWQSIEGTKLSIT
# Legend:
# Test in all cases: glycan array binding signal (z-score within array); higher = stronger binding
# Settings in all cases: glycan notation: IUPAC condensed, linker removed
# [1] = target: Neu5Ac(a2-3)Gal(b1-3)GalNAc
# Procedure, shortened: (§1)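 Glycan array data came from 3228 arrays in the Consortium for Functional Glycomics database, and only arrays with an available protein sequence were kept. Glycan names were put into IUPAC-condensed notation, and columns mapping to the same glycan were averaged. The binding signal is a within-array Z-score, averaged across arrays of one protein sequence run at different concentrations or buffers and across linkers. A negative Z-score can be read as non-binding.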
# [2] = target: Neu5Ac(a2-3)Gal(b1-3)GalNAc(b1-4)[Neu5Ac(a2-8)Neu5Ac(a2-3)]Gal(b1-4)Glc
# Procedure, shortened: as §1
# [3] = target: Neu5Ac(a2-3)Gal(b1-4)GlcNAc(b1-3)Gal(b1-4)GlcNAc(b1-3)Gal(b1-4)GlcNAc
# Procedure, shortened: as §1
# [4] = target: Neu5Ac(a2-3)Gal(b1-4)GlcNAc(b1-6)[Gal(b1-3)]GalNAc
# Procedure, shortened: as §1
# [5] = target: Neu5Ac(a2-3)Gal6S(b1-4)GlcNAc
# Procedure, shortened: as §1
# [6] = target: Neu5Ac(a2-3)[GalNAc(b1-4)]Gal(b1-4)GlcNAc
# Procedure, shortened: as §1
# [7] = target: Neu5Ac(a2-3)[GalNAc(b1-4)]Gal(b1-4)GlcNAc(b1-3)GalNAc
# Procedure, shortened: as §1
# [8] = target: Neu5Ac(a2-6)Gal(b1-4)GlcNAc(b1-2)[Neu5Ac(a2-6)Gal(b1-4)GlcNAc(b1-6)]Man(a1-6)[Neu5Ac(a2-6)Gal(b1-4)GlcNAc(b1-2)Man(a1-3)][GlcNAc(b1-4)]Man(b1-4)GlcNAc(b1-4)GlcNAc
# Procedure, shortened: as §1
# [9] = target: Neu5Ac(a2-6)Gal(b1-4)GlcNAc(b1-3)Gal(b1-4)GlcNAc(b1-3)Gal(b1-4)GlcNAc(b1-2)Man(a1-3)[Neu5Ac(a2-6)Gal(b1-4)GlcNAc(b1-3)Gal(b1-4)GlcNAc(b1-3)Gal(b1-4)GlcNAc(b1-2)Man(a1-6)]GalNAc
# Procedure, shortened: as §1
# Neu5Ac(a2-6)GalNAc = target: Neu5Ac(a2-6)GalNAc
# Procedure, shortened: as §1
# [10] = target: Neu5Ac(a2-6)GalNAc(b1-4)GlcNAc
# Procedure, shortened: as §1
# [11] = target: Neu5Ac(a2-8)Neu5Ac(a2-3)[Gal(b1-3)GalNAc(b1-4)]Gal(b1-4)Glc
# Procedure, shortened: as §1
# [12] = target: Neu5Ac(b2-6)Gal(b1-4)GlcNAc
# Procedure, shortened: as §1
# Neu5Gc(a2-6)GalNAc = target: Neu5Gc(a2-6)GalNAc
# Procedure, shortened: as §1
binder,measurement,setting,value
B1,glycan array binding signal (z-score),[1],-0.231
same,glycan array binding signal (z-score),[2],-0.149
same,glycan array binding signal (z-score),[3],-0.173
same,glycan array binding signal (z-score),[4],-0.533
same,glycan array binding signal (z-score),[5],-0.007
same,glycan array binding signal (z-score),[6],-0.65
same,glycan array binding signal (z-score),[7],0.118
same,glycan array binding signal (z-score),[8],0.09
same,glycan array binding signal (z-score),[9],1.89
same,glycan array binding signal (z-score),Neu5Ac(a2-6)GalNAc,-0.546
same,glycan array binding signal (z-score),[10],-0.492
same,glycan array binding signal (z-score),[11],-0.167
same,glycan array binding signal (z-score),[12],-0.768
same,glycan array binding signal (z-score),Neu5Gc(a2-6)GalNAc,-0.353
